From PubChem BioAssay
KCNH2 3.1 block – inhibitors of human KCNH2 3.1 potassium channel isoform; U2OS KCNH2 3.1, thallium flux FluxOr; active compounds read low; activity change, % (tested at about 1.8 µM); 340,000 tested, 0.95% active;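 active = maximum activity change below -70%; inconclusive = maximum activity change from -70% to -50%; inactive = maximum activity change above -50%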;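 note: thallium influx rate constant from kinetic fluorescence after stimulation buffer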
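Normalized rate constant (relative to positive and negative DMSO controls) derived from a 2 min kinetic fluorescence read after stimulation; U2OS cells expressing the 3.1 isoform via virus at 1.77 x 10^8 /mL.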
ClpP mod – qHTS Assay for Activators of ClpP | ATP-dependent Clp protease proteolytic subunit (Bacillus subtilis (strain 168)), P80244 | purified B. subtilis ClpP, FRET peptide cleavage, 20 min | Potency, µM (highest dose often 57.5 µM) | 340,000 tested, 1.9% active; active = well fitted falling curve with a large enough effect; inconclusive = small, poorly fitted or top-dose-only effect; inactive = no such curve, though single readings can be large or run the other way; note: the source files actives as falling curves though it sought activators and does not explain the sign; nearly all actives have a fitted effect of over 65% in size
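ClpP 10 microg/mL final, pH 8 Tris/KCl buffer with BSA, glycerol, Tween-20; compound pinned in; FRET-FV substrate; RT 20 min; Ex320/Em430; ΔFRET vs ADEP 5.8 microM, DMSO, no enzyme.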
ALOX12 inh – blocks human arachidonate 12S-lipoxygenase; purified 12hLO, xylenol orange hydroperoxide absorbance; Potency, µM (series often up to 108 µM), actives largely listed as inhibitors; 580,000 tested, 1.1% active; active = well fitted inhibition curve with a large enough effect; inconclusive = small, poorly fitted or top-dose-only effect, or another doubt; inactive = no such curve, though single readings can be large or run the other way
Target sequence (P18054 whole entry, looked up): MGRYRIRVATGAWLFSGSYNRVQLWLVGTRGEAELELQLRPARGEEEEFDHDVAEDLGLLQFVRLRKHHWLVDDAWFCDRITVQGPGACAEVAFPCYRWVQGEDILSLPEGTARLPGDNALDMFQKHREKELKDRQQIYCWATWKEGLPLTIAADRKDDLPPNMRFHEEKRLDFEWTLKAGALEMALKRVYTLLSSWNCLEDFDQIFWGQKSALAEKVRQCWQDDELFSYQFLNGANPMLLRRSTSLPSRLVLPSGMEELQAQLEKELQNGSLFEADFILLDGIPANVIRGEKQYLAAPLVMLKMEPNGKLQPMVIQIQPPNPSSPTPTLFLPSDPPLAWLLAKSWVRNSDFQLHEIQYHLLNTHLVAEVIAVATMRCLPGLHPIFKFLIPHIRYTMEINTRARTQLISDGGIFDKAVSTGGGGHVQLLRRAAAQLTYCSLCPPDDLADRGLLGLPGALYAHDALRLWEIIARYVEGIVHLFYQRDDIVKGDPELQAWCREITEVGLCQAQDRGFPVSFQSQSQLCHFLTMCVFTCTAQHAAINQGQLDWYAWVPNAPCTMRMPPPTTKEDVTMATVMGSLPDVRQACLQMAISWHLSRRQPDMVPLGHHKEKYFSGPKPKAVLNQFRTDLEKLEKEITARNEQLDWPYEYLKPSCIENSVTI
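Hydroperoxide product was detected by ferrous iron/xylenol orange as the 573 to 405 nm absorbance ratio. Arachidonic acid at 40 uM (final) was turned over for 30 min at room temperature by 150 nM human 12hLO, pH 7.0 Hepes buffer, after 15 min compound preincubation.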
LDHA block – blocks human lactate dehydrogenase A. 480,000 tested, 0.15% active. activity change, % (values are at about 110 or 230 µM). P00338. purified LDHA, NADH/diaphorase-resazurin fluorescence; active compounds read low. AID 1347041; in the data active = activity change below about -30%; inconclusive = mostly about -25% to -30%
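LDH5 2 nM; NADH 0.06 mM, pyruvate 0.2 mM; 200 mM Tris pH 7.4, EDTA, Tween-20; 5 min RT. Detection: diaphorase 0.133 mg/mL + resazurin 37 µM, fluorescence ex540/em590 at 0 and 20 min; normalized to enzyme-free and DMSO wells.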
BCR signal inh – chronic active BCR signaling inhibition; ABC-DLBCL IkBa-CBG/CBR reporter, luminescence ratio, 4 h; Potency, µM (top dose mostly 46.1 µM), actives largely listed as inhibitors; 340,000 tested, 0.05% active; active = well fitted inhibition curve with a large enough effect in the signal ratio, with a control signal flat, not every such curve was filed as active; inconclusive = small, poorly fitted or top-dose-only effect, or effect the other way, or a change in a side signal; the % refers to the signal ratio
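Doxycycline induced both beetle luciferases in TMD8 lymphoma cells; IKK-driven degradation limits the IkappaBalpha-fused green signal, while red luminescence normalises for cell number and nonspecific effects. Compounds tested up to 46 uM, 4 hrs.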
KCNH2 WT inh – KCNH2 (human, wildtype) channel inhibition | activity change, % at 1.84 µM | AID 720551 | 340,000 tested, 0.37% active | Q12809 | U2OS, BacMam KCNH2, thallium flux FluxOr; active compounds read low;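 active = maximum activity change below -70%; inconclusive = maximum activity change between -70% and -50%; inactive = maximum activity change above -50%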
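U2OS cells transduced with wild-type KCNH2 virus are loaded with FluxOr dye for 45 min, and thallium flux is measured in kinetic reads before and after stimulation buffer. Rate constants are normalized to DMSO controls.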
Hits are given with their value; – = inactive; ? = inconclusive; · = not tested or not shown; ! = not active in a repeat. Sampled rows, rich in hits. Any-hit rate of the full collection: about 3%.

SMILES | KCNH2 3.1 block | ClpP mod | ALOX12 inh | LDHA block | BCR signal inh | KCNH2 WT inh
Cc1ccc2cc(C)c(SCC(=O)NCc3ccco3)nc2c1 | – | · | – | – | ? | –
COC(=O)c1ccc(/C=C/c2ccc3cccc(OC)c3n2)cc1 | – | 13µM | – | – | ? | –
CCCC(=O)NC(c1ccccc1Cl)c1ccc2cccnc2c1O (centres undefined) | -97 | · | – | – | ? | –
CC1CCN(S(=O)(=O)c2ccc3c(c2)C(Cl)(Cl)C(=O)N3)CC1 | – | – | 40µM | – | · | –
FC(F)(F)c1nnc2sc(-c3ccncc3)nn12 | – | – | – | – | – | –
COc1ccc(/C=N/Nc2nncn2N)cc1Br | – | 15.8µM | – | – | ? | –
O=C(COC(=O)C1CC2CCCC(C1)C2=O)Nc1ccc(F)c(Cl)c1 (centres undefined) | – | – | – | – | ? | –
CSC(=O)c1ccccn1 | · | · | – | – | · | ·
O=C(C[n+]1cccc2ccccc21)c1ccccc1 | – | – | – | – | – | –
CCSc1nnc2ccc(-c3ccc(OC)c(OC)c3)nn12 | – | · | – | – | 7.94µM | –
COc1ccc(C2c3c(n(C)c4ccccc34)C(=O)N2CC(=O)Nc2cccc(Cl)c2)cc1 (centres undefined) | · | 16µM | ? | – | · | ·
CC(C)NC(=S)N/N=C1\CCCCC1C1CCCCC1 (centres undefined) | – | – | 22µM | – | ? | –
CC1CCN(S(=O)(=O)c2ccc(NC(=O)C3CSC4(C)CCC(=O)N34)cc2)CC1 (centres undefined) | – | 28µM | – | – | – | –
O=C(CCCCCBr)N1CCC(CC2CC(c3ccc(Cl)cc3)=NO2)(C(=O)NCC2CCCCC2)CC1 (centres undefined) | ? | – | ? | – | – | -95.4
Cc1c(CN(C)C(=O)CC2C(=O)NCCN2CC(C)(C)C)[nH]c2ccccc12 (centres undefined) | · | · | – | · | · | ·
CCN(CC)Cc1oc(CO)cc(=O)c1O | – | · | 31.6µM | – | – | –
O=C(COC(=O)c1ccc(S(=O)(=O)N2CCCCCC2)cc1)NCc1ccccc1 | · | · | – | – | · | ·
S=C(NCCCCCNC(=S)Nc1cccc(Cl)c1)Nc1cccc(Cl)c1 | · | · | ? | – | · | ·
O=C(NCCc1ccccc1)N1CCC2(CC1)CC(N1CCOCC1)CCO2 (centres undefined) | · | · | – | · | · | ·
Cc1ccc(NC(=O)C2=C(c3ccccc3)NC(=S)NC2c2ccc(Cl)cc2)cc1 (centres undefined) | · | · | 35µM | – | · | ·
O=S(=O)(c1ccc(-c2csc(Nc3ccc(F)cc3)n2)cc1)N1CCCC1 | – | 20µM | ? | – | ? | –
Cc1ccc(C(=O)N(Cc2ccccn2)C2CC2)s1 | · | · | – | – | · | ·
O=C(Nc1ccc(O)c(-c2nc3ccccc3s2)c1)c1cc(=O)c2ccccc2o1 | – | – | – | – | – | –
O=C1NCCCCCCN(C(=O)c2cc(CN3CCOCC3)on2)[C@H]2CCCC[C@@H]12 | · | · | – | · | · | ·
CCOC(=O)CNC(=O)CC(c1ccc(F)cc1)N1Cc2ccccc2C1=O (centres undefined) | · | · | – | – | · | ·
SMILES | KCNH2 3.1 block | ClpP mod | ALOX12 inh | LDHA block | BCR signal inh | KCNH2 WT inh
CSc1ccccc1NC(=O)CN(C)CC(=O)Nc1c(F)cccc1F | – | ? | – | -54.8 | ? | –
CC(C)COc1ccc(C2CC(=O)Nc3c(-c4ccccc4)csc32)cc1 (centres undefined) | · | · | – | – | · | ·
Fc1ccccc1NC(=S)NCCc1ccccn1 | · | · | ? | – | · | ·
Cc1ccc(N2CCN(C(=O)c3cc4cc([N+](=O)[O-])ccc4oc3=O)CC2)cc1C | · | · | ? | – | · | ·
O=C(O)Cn1cc(C(=S)N2CCCCC2)c2ccccc21 | – | – | 40µM | – | – | –
Cc1ccc(C)c(S(=O)(=O)Nc2ccccc2C(=O)Nc2cc(C)on2)c1 | – | 15.8µM | – | – | – | –
N=C1S/C(=C\c2ccc(-c3ccccc3C(=O)O)o2)C(=O)N1c1ccc2c(c1)OCO2 | – | · | 14µM | – | ? | –
CCCc1cc(=O)oc2cc(OC(C)C(=O)Nc3cc(C)on3)ccc12 (centres undefined) | · | · | – | – | · | ·
CC(C)Oc1ccc(C(=O)Nc2cccc(S(=O)(=O)N3CCCC3)c2)cc1 | -125 | · | – | – | – | –
N#Cc1nc(-c2ccco2)oc1NCCCN1CCOCC1 | ? | 3.5µM | – | – | – | –
CC12CCC(=O)N1C(C(=O)Nc1cccc(S(=O)(=O)N3CCCCC3)c1)CS2 (centres undefined) | – | – | – | – | – | –
COc1ccccc1C(=O)Oc1ccc(NC(=O)Cc2nn(C)c(=O)c3ccccc23)cc1 | · | · | – | – | · | ·
CCCCOc1ccc(C(=O)NCC(=O)NCc2ccncc2)cc1 | – | 31.6µM | – | – | – | –
Oc1cc(-c2nc3ccccc3s2)cc2c1OCCN(Cc1ncccn1)C2 | · | · | – | · | · | ·
Cc1cccc(NC(=O)c2cc(-c3ccco3)nc3ccccc23)n1 | – | 22µM | 28µM | – | – | –
CCc1cccc(NC(=O)c2c(-c3ccccc3Cl)noc2C)c1 | · | · | – | – | · | ·
COc1cccc(/C(O)=C2\C(=O)C(=O)N(c3ccccn3)C2c2cccc(Br)c2)c1 (centres undefined) | · | · | 35µM | – | · | ·
O=C(CN1C(=O)NC(c2ccc(Cl)cc2)C2=C1COC2=O)Nc1ccc(C(F)(F)F)cc1 (centres undefined) | · | · | 8.9µM | · | · | ·
S=C(NCc1ccc(Cl)cc1)Nc1ccc(Nc2ccccc2)cc1 | · | · | 18µM | – | · | ·
COc1ccc(CN2CCN(Cc3ccc4ccccc4c3)CC2)cc1OC | -87.6 | – | ? | -34.2 | – | –
CCN(CC)C1=CC2=CC(=C(C#N)C#N)CCC2CC1 (centres undefined) | -97 | · | – | – | – | –
Cc1ccc(C(=O)NC(C(=O)Nc2ccccc2C)C(C)C)cc1 (centres undefined) | · | · | ? | – | · | ·
NC(=O)c1c(NC(=O)c2nn(-c3cccc(Cl)c3)ccc2=O)sc2c1CCCC2 | · | · | ? | – | · | ·
CCOc1nc(NC(=O)NS(=O)(=O)Oc2cccc(Cl)c2)nc(-c2ccccc2)n1 | – | – | ? | – | – | –
OCCC1CN(CC#Cc2ccccc2)CCN1C1CCCC1 (centres undefined) | – | – | – | – | – | –
SMILES | KCNH2 3.1 block | ClpP mod | ALOX12 inh | LDHA block | BCR signal inh | KCNH2 WT inh
O=S(=O)(NC1=NCN(Cc2cccnc2)CN1)c1ccc(Cl)cc1 | · | · | – | – | · | ·
CCOc1ccc(-c2cc3ccccc3[nH]2)cc1 | · | · | 13µM | – | · | ·
CN1CCN(C(=O)c2cc3cc(Cl)cc(Cl)c3oc2=O)CC1 | · | · | – | – | · | ·
CN(C)c1ccc(C=Nc2ccc(I)cc2)cc1 | · | · | – | – | · | ·
O=S(CC(O)c1ccccc1)c1ccccc1 (centres undefined) | – | – | 28µM | – | · | –
COc1cc(NC(=O)CN(C)Cc2ccc(OC(F)F)cc2)c(C)cc1[N+](=O)[O-] | – | – | ? | – | ? | –
O=S(c1ccccc1)C(c1ccccc1)c1ccccc1 (centres undefined) | – | 16µM | 32µM | – | · | –
